Screening results: PubChem, National Center for Advancing Translational Sciences (NCATS)
DT40 TDP1 no CPT: qHTS for Inhibitors of human tyrosyl-DNA phosphodiesterase 1 (TDP1): qHTS in cells in absence of CPT. DT40 Tdp1-/- hTDP1 cells, no CPT, ATP luminescence, 48 h. Potency, µM (highest dose often 46.2 µM), most hits filed as inhibitors. 420,000 tested, 15% active. AID 686978, 2013; further: nearly all actives have a fitted effect of over 55% in size
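Stably hTDP1-transfected Tdp1-null chicken DT40 cells were treated with library compounds minus camptothecin and grown for at least 48 hr at 37 °C, after which cellular ATP was quantified by luminescence.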
KB-V1 MDR tox: KB-V1 MDR subline cytotoxicity; KB-V1 MDR cells viability, CellTiter-Glo, 72 h; Potency, µM (titrated, usually from 46.1 µM), actives largely listed as cytotoxic; 400,000 tested, 3.4% active; AID 1347076; further: nearly all actives have a fitted effect of over 60% in size
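Cytotoxicity via CellTiter-Glo luminescence after 72 h compound exposure at 37 degrees C. Cells: drug-selected KB-V1 line, DMEM phenol-red free plus 10% FBS. Compounds tested at multiple concentrations; normalized data fitted to concentration-effect curves.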
HT1080NT lethal: kills 2HG-producing HT-1080-NT fibrosarcoma cells | HT-1080-NT fibrosarcoma viability, CellTiter-Glo ATP luminescence, 48 h | Potency, µM (top dose mostly 46.1 µM), hits mostly cytotoxic | 360,000 tested, 1.6% active;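 further: NT is the 2HG producing partner of a matched IDH1 knockdown line; nearly all actives have a fitted effect of over 55% in size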
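Compounds were tested in concentration-response format on HT-1080-NT cells for 48 hours at 37 degrees C. Cell viability came from CellTiter-Glo luminescence; curves were classified by r2, response magnitude and activity.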
HT1080 IDH1KD tx: toxicity to HT-1080 IDH1 knockdown cells (counter line). HT-1080 IDH1 knockdown viability, ATP luminescence, 48 h. Potency, µM (series often up to 46.1 µM), usual class: cytotoxic. 360,000 tested, 2% active. AID 686971
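After a 2 h attachment period, IDH1KD HT-1080 cells took pin-transferred compound for 48 h at 37 °C; ATP-based luminescence after 10 min room-temperature reagent incubation reported viability.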
TDP1 cell CPT: DT40-hTDP1 cell growth loss with CPT. AID 686979. Potency, µM (highest dose often 46.2 µM), hits mostly inhibitors. chicken DT40 Tdp1-/-;hTDP1 cells + 20 nM CPT, ATP luminescence, 48 h. 420,000 tested, 12% active; further: nearly all actives have a fitted effect of over 55% in size
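Cell growth measured by CellTiter-Glo luminescence after a minimum 48 h, 37 C compound exposure with 20 nM CPT in Tdp1-knockout DT40 cells stably expressing hTDP1, seeded 400/well; qHTS titration format.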
KB-3-1 cytotox: kills parental KB-3-1 adenocarcinoma cells; KB-3-1 viability, CellTiter-Glo ATP luminescence, 72 h; Potency, µM (series often up to 46.1 µM), hits mostly cytotoxic; 400,000 tested, 1.4% active; further: nearly all actives have a fitted effect of over 60% in size
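Screening of KB-3-1 cells (DMEM, 10% FBS, phenol-red free) ran from lowest to highest compound concentration; after 72 h at 37 °C viability was read luminescently and curves fitted.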
A number is an active result; . = inactive; ? = inconclusive; / = no result shown. An excerpt weighted towards active compounds, which were near 19% of everything screened. The call rests on the fitted dose curve; in most records, active means well fitted curve in the direction sought with a large enough effect; inconclusive means small, poorly fitted or top-dose-only effect, or another doubt; inactive means no such curve, though single readings can be large; an effect the other way counts as inactive or inconclusive.

SMILES	DT40 TDP1 no CPT	KB-V1 MDR tox	HT1080NT lethal	HT1080 IDH1KD tx	TDP1 cell CPT	KB-3-1 cytotox
O=C(/C=C/c1ccc([N+](=O)[O-])cc1)Nc1ncc([N+](=O)[O-])s1	8.2µM	8.2µM	?	?	5.8µM	?
COCCSc1ccccc1C(=O)Nc1cc(C)ccn1	23µM	.	.	.	?	.
CCOC(=O)C1=C(CN2CCN(c3ccc(Cl)cc3)CC2)NC(=O)NC1c1ccc(OC)cc1 (configuration not stated)	26µM	?	/	/	21µM	?
COc1ccc(S(=O)(=O)N2CCOCC2)cc1NC(=O)c1ccccc1-c1ccc(C(F)(F)F)cc1	?	.	.	.	?	.
COc1ccc(N(Cc2cccs2)C(=O)c2ccc(C(C)(C)C)cc2)cc1	?	.	/	/	?	.
Cn1c(SCc2nc(-c3ccc(Cl)cc3)no2)nnc1-c1cccs1	16µM	.	.	.	?	?
CN1CCN(C(=O)c2cnn3c(C(F)(F)F)cc(-c4cccs4)nc23)CC1	.	.	.	.	.	.
Cc1cc(NCCc2ccccc2F)n2ncnc2n1	?	?	.	.	.	.
COC(=O)[C@@]1(Cc2ccc(F)cc2)[C@H]2c3cc(C(=O)N4CCCC4)n(Cc4ccccc4)c3C[C@H]2CN1C(=O)c1ccccc1	23µM	.	?	?	?	?
O=C1CC(N2CCC(O)(c3ccc(Br)cc3)CC2)C(=O)N1c1ccc(Cl)cc1 (configuration not stated)	25.9µM	?	.	.	?	.
COc1ccc(C(=O)NNC(=S)NC(=O)c2ccco2)cc1	8.2µM	?	?	?	5.2µM	?
Cc1ccc2c(c1)N(CC(=O)N1CCN(c3nc4ccccc4s3)CC1)C(=O)C(C)O2 (configuration not stated)	?	.	.	?	?	?
CC(C)CN(C)Cc1c(C(=O)N2CCc3ccccc3C2)nc2ccc(Cl)cn12	20.6µM	16.4µM	?	.	18.4µM	?
Cc1cc(S(=O)(=O)N2CCCC2)ccc1OCC(=O)NC1CCCC1	.	.	.	.	.	.
O=c1cc(-c2cccc(Br)c2)nc(-c2ccccc2F)o1	18µM	.	.	.	26µM	.
CCOc1ccc(C(=O)Nc2cccc(NC(=O)c3cccs3)c2)cc1[N+](=O)[O-]	18µM	.	.	.	?	.
COCCn1c(SCC(=O)N(C(C)C)C(C)C)nnc1-c1cc2ccccc2cc1O	21µM	?	.	.	?	.
Cc1ccc(-n2nc3c(=O)n(CC(=O)NC(C)CCc4ccccc4)nc(C)c3c2C)cc1 (configuration not stated)	23.1µM	?	.	.	?	.
Cc1ccc(C)c(N2CCN(C(c3ccccc3)c3nnc(-c4ccccc4F)o3)CC2)c1 (configuration not stated)	23.1µM	.	/	/	?	.
O=C(c1cc(COc2ccc(F)cc2Cl)on1)N1CCC(c2ccncc2)CC1	6.5µM	4.1µM	.	?	6.5µM	.
CCCCNc1nc2ccccc2nc1Cl	.	.	.	.	.	.
O=C(COc1ccc(Cl)cc1Cl)NNC(=S)NC(=O)c1ccco1	?	?	.	?	?	.
CC1CC/C(=C\c2ccc3c(c2)OCO3)C(=O)/C1=C/c1ccc2c(c1)OCO2 (configuration not stated)	?	.	?	?	?	26µM
O=C(NC1CCCCC1)C(c1ccc2ncccc2c1)N(Cc1ccc2c(c1)OCO2)C(=O)c1ccc2c(c1)OCCO2 (configuration not stated)	26µM	.	.	.	?	.
O=C(NNC(=O)C1CCCCC1)C(=O)NC1CCCCC1	.	.	.	.	.	.
COc1ccc(NC(=O)CC2C(=O)N(c3ccc(OC)cc3)C(=O)N2C(C)C)cc1 (configuration not stated)	.	.	.	.	.	.
CS(=O)(=O)N1CCCC(C(=O)N2CCN(c3cccc(Cl)c3)CC2)C1 (configuration not stated)	?	.	.	.	21µM	.
O=C(Nc1ccc2c(c1)OCCO2)C(c1cc2ccccc2o1)N1CCC(Cc2ccccc2)CC1 (configuration not stated)	?	.	.	.	?	.
